This is an account of results in ChEMBL document CHEMBL3988442, “University of Dundee, Small-Polar-MMV Screening Library” (2021).

Each structure is given as a SMILES string. Out of some 48,000 compounds screened, about 13,000 (27%) showed an effect of 50% or more. This is one part of the list.

The assay relates to Wolbachia pipientis. Kind of assay: Anti-Wolbachia Cell-Based Screen. The format is functional. Also noted: scale not given: in the data most compounds retested in dose-response had high values. Particulars: 5 µM.
As for `Cc1cc(N(C)CC2COc3ccccc3O2)nc(N)n1` (centres undefined), the “Percent Effect” value is listed as -8.93%. Take `Cc1nc2n(n1)CC(NCC(=O)NCC1(c3ccccc3)CC1)CC2` (centres undefined): the “Percent Effect” value was -4.512%. As for `CC1(C)OC(=O)N(CC(=O)N2CCC(c3ccccc3F)C2)C1=O` (centres undefined), the “Percent Effect” value came out at 96.35%. The same measure for `O=c1[nH]c(N2CCN(C3CC3)CC2)nc2c1cnn2-c1ccccc1`: 4.194%; for `CC(C)c1nnc(CN2CCCC2Cn2cncn2)o1` (centres undefined): 2.76%; for `COCc1csc(NC(=O)NCc2ccsc2)n1`: -7.736%. Turning to `O=C(N1CCCC1)N1CCCC2(CCN(c3ccsc3)C2=O)C1` (centres undefined), the “Percent Effect” value is -11.99%. For the compound `Cn1cnnc1SCc1cc2c(cc1Br)OCO2`, the “Percent Effect” value turned out to be 98.1%. Turning to `COc1cccc(CN2CCCCCC2c2cccc(C)c2)c1O` (centres undefined), the “Percent Effect” value is listed as -3.31%. Under `CC(C)c1cc(C(=O)N2C[C@H]3CC[C@@H]2CN(Cc2cscn2)C3)no1` stands -2.131%. Under `O=c1c2cnc(N3CCCC3)nc2ccn1-c1cccc(F)c1` stands -1.705%; under `Cc1noc(C2CCC3(CCN(C(=O)c4c(C)noc4C)CC3)O2)n1` (centres undefined), -1.941%; under `CC(Oc1ccccc1C(F)(F)F)C(=O)NS(=O)(=O)C(C)C` (centres undefined), -1.095%. Consider `CC1(C)CNC(=O)CN(C(=O)CCc2ccccc2)C1`, for which the “Percent Effect” value worked out at 92.84%.

Consider `O=C(NCC(Cc1cccc(F)c1)N1CCCC1=O)c1cnccn1` (centres undefined), for which the “Percent Effect” value was found to be -11.28%. Under `CCOc1ccnc(N2CCN(C(=O)CCc3ccncc3)CC2)n1` stands -7.253%; under `CN(C)S(=O)(=O)N1CCC(Oc2ccccn2)CC1`, -12.57%; under `CC1c2ncc(Cn3cncn3)n2CCN1C(=O)[C@H]1CCCO1` (some centres undefined), 86.12%. The same measure for `Cc1occc1C(=O)N1CCn2c(Cn3cncn3)cnc2C1C` (centres undefined): 120.5%; for `O=C(NC1CC1)N1CCc2ccc(=O)n(Cc3cccnc3)c2CC1.O=C(O)C(F)(F)F`: -14.38%. The same measure for `Cn1ccnc1C(=O)N1CCCC1c1ccc(C(=O)N2CCOCC2)s1` (centres undefined): -4.877%; for `CCN(C)S(=O)(=O)N(CC)Cc1ccc2c(c1)OCO2`: 0.6799%; for `Cc1noc(C2CN(S(C)(=O)=O)Cc3ccnn3C2)n1` (centres undefined): -9.743%.

Take `Cc1ccc(CN(Cc2ccccn2)C2CC(C)(C)NC(C)(C)C2)s1.O=C(O)CC(O)(CC(=O)O)C(=O)O`: the “Percent Effect” value is -1.083%. Consider `Cc1oc(C(C)C)cc1C(=O)N1CCN(c2cnn(C)c(=O)c2)CC1`, for which the “Percent Effect” value is listed as -13.93%. On to `CC(C)N1c2sc(-c3ccsc3)nc2CC1C(=O)NC1CCCC1` (centres undefined), for which the “Percent Effect” value turned out to be 65.31%.

For the compound `O=C1O[C@@H]2CN(Cc3ccccc3)C[C@@H]2N1CCCN1CCOCC1`, the “Percent Effect” value is -2.411%. The same measure for `CNC(=O)[C@@H](C1CCCCC1)N1CCC[C@H]1C(=O)N(C)CCN(C)C.Cl.Cl`: 6.649%; for `COc1cccc(CNCCc2cc(F)cc3c2OCOC3)c1`: -0.9463%.

On to `Cc1cc(C)c(CNC(=O)N2CCC(N3CCCCC3)CC2)c(=O)[nH]1`, for which the “Percent Effect” value is -48.68%. For the compound `Cc1cc(CN2CCCC2c2noc(C)n2)no1` (centres undefined), the “Percent Effect” value came to -4.781%. Consider `CNC(=O)C1(c2cnccn2)CCCN1C(=O)c1ccc(F)cc1` (centres undefined), for which the “Percent Effect” value was 95.13%. The same measure for `COCCNC(=O)N1CCC(NC(C)C)CC1`: 8.533%. Take `Cc1noc(Cl)c1CC(=O)NCC(C)(O)c1ccc(F)cc1F` (centres undefined): the “Percent Effect” value is listed as 5.104%. Turning to `CCS(=O)(=O)N1CCC(c2nnc(C(F)(F)F)o2)CC1`, the “Percent Effect” value was -1.552%.

With `CN1CC2(CCN(C(=O)c3ccc4nccnc4c3)CC2)CC1=O`, the “Percent Effect” value is recorded as -6.042%. The same measure for `CS(=O)(=O)N1CCOC2(CCN(c3nccs3)CC2)c2ccccc21`: -2.369%; for `CC1CN(c2ncnc3ccccc23)CCO1` (centres undefined): -1.794%.

With `COc1c(C)cnc(CSc2nnc(C)s2)c1C`, the “Percent Effect” value is on record as 6.724%. Under `Cc1nc(C(C)C)sc1C(=O)NCCn1ccnc1` stands 18.45%. The same measure for `COc1cccc(C)c1C(=O)N1C[C@@H](CN(C)C)[C@@H](CO)C1`: -2.46%; for `CC(=O)N1CCC(C(=O)NC(C)c2cccc(OC(F)F)c2)CC1` (centres undefined): 11.71%; for `CCc1cc(C(=O)NCC2CCN(Cc3ccncc3)CC2)on1`: 4.058%. Under `COc1c(CNC2CCOc3ccccc32)c(C)nn1C` (centres undefined) stands -8.703%; under `O=C(NCc1cccnc1)[C@@H]1CC[C@@H]2[C@@H](CCN2c2ncc(F)cn2)O1.O=C(O)C(F)(F)F.O=C(O)C(F)(F)F`, -0.1893%; under `Cc1noc(-c2ccc(N(C)Cc3ccncc3C)nc2)n1`, -8.712%. Take `Cc1nccn1CCCn1cncc1-c1ccc2c(c1)CCCN2C.Cl`: the “Percent Effect” value was found to be 98.66%.

On to `COCCNC(=O)c1cc(OC)ccc1Br`, for which the “Percent Effect” value is on record as 8.343%. The same measure for `Cc1ccsc1C(=O)N1Cc2ccccc2C2(CCN(C)CC2)C1`: 0.4591%; for `COc1ccc(NC(=O)CCn2nc(-c3cccs3)oc2=O)cc1OC`: 106%. For the compound `CN(CC(=O)N1CCCC1)C(=O)c1cccn1CCc1ccccc1`, the “Percent Effect” value came out at -6.272%. Under `O=C(c1cc(C2CC2)no1)N1C[C@H]2CC[C@@H]1CN(Cc1ccccn1)C2` stands -3.322%; under `CCCc1cncnc1N1CCC(NCc2ccncc2)CC1`, 5.564%. For the compound `CC(C)c1nc(C2CCCN2Cc2ccon2)no1` (centres undefined), the “Percent Effect” value was found to be 78.63%.

As for `Cc1ccc(OCCNC(=O)C(C)n2cncn2)cc1` (centres undefined), the “Percent Effect” value is given as -5.656%.

`Cn1cc(C2CCCN2C(=O)c2cnc(-c3ccccn3)s2)cn1` (centres undefined): the “Percent Effect” value is on record as 99.88%. Regarding `CCc1ccccc1-n1cc(O)c(C(=O)N2CCCCC2)n1`, the “Percent Effect” value amounted to -6.715%. The same measure for `O=C(NCc1ccccn1)c1cc2n(n1)CCNC2`: 99.68%.

`Cc1ccc(N2CC3(COCCN(Cc4ccccn4)C3)OCC2=O)s1.O=C(O)C(F)(F)F.O=C(O)C(F)(F)F` (centres undefined): the “Percent Effect” value is -3.574%. The same measure for `Cc1cc(C)n(CC2CCCN2Cc2cccc(C#N)c2)n1` (centres undefined): -4.614%; for `Cc1cc(C)n(CC2CCCN2C(=O)c2ccc3c(c2)nnn3C)n1` (centres undefined): -2.526%; for `O=C(c1ccc(Cl)c(Cl)c1)N1CCCC(n2cncn2)C1` (centres undefined): 3.266%. Under `COc1cccc(CN2CCCCCC2c2sccc2C)c1O` (centres undefined) stands 115%; under `O=C(c1cc(C2CC2)[nH]n1)N1CCCC(n2cncn2)C1` (centres undefined), 0.773%; under `O=C(CN1CCc2c(ncn2C2CC2)C1)NC1CCN(C2CC2)CC1`, 121.2%.

In the case of `Cc1cc(CNC(=O)Nc2ccc(C(=O)NC3CC3)cc2)no1`, the “Percent Effect” value is listed as 1.867%. Under `COCCN1CCC(NCc2c(F)cccc2F)C1` (centres undefined) stands 93.26%; under `CCn1ccnc1CN1CCN(c2ncnc3ccsc23)CC1C` (centres undefined), 11.61%. Under `O=C(O)Cc1cnc(-c2c(Cl)cccc2Cl)s1` stands 122.5%. Under `CN1CCC(c2cccc(C(=O)N(C)C)n2)CC1` stands 118.3%; under `Cc1ccoc1C(=O)N1CC[C@H]2[C@H](C[C@@H](CN3CCCC3)N2C)C1.O=C(O)C(F)(F)F.O=C(O)C(F)(F)F`, 96.15%. As for `CCN1CCOCC2(CCCN(c3nncs3)C2)C1` (centres undefined), the “Percent Effect” value is recorded as -9.534%. The same measure for `CC(C)(C)c1ccn(C2(C(=O)O)CCN(c3ccncc3F)CC2)n1`: 0.05232%. As for `COc1ncccc1C(=O)N1CC[C@H]2C[C@@H](C)O[C@@H]2C1`, the “Percent Effect” value is on record as 13.58%. The same measure for `Cc1ccc(CN2CCOC3(COCCN(C(C)C)C3)C2)o1.O=C(O)C(F)(F)F.O=C(O)C(F)(F)F` (centres undefined): -26.11%; for `CC(C)c1ccc(O)c(C(=O)N2CCN(Cc3cscn3)CC2)c1`: -2.44%; for `CN(C)CCn1c2c(ccc1=O)CCN(Cc1ccncc1)CC2`: 102%. The same measure for `COc1ncc(-c2nccn2-c2ccccc2CN2CCOCC2)cn1`: 4.794%; for `COc1ccc(C(=O)C2CCCN(c3cc(OC)ncn3)C2)c(C)c1` (centres undefined): -87.76%; for `CC(C)c1csc(C2CCCN(C(=O)c3ccc[nH]3)C2)n1` (centres undefined): 7.741%. The same measure for `COc1cccc2c1OCCCN(Cc1ccc(C(N)=O)c(=O)[nH]1)C2`: -4.223%; for `O=S(=O)(Cc1ccccc1)c1nnc(N2CCCC2)s1`: -13.72%. Take `CCc1nc(CN(C)C(=O)c2cc(CN(CC)CC)c(CC)o2)no1`: the “Percent Effect” value worked out at 113.6%. Under `c1ccc(OCCN2CCCC(c3noc(C4CC4)n3)C2)cc1` (centres undefined) stands -2.8%; under `CN(C)S(=O)(=O)N1C[C@@H]2COC[C@]2(COc2ccccn2)C1.O=C(O)C(F)(F)F`, 82.39%. The same measure for `COCC1CC2(CCN(C(N)=O)CC2)CN1Cc1csc(C)n1.O=C(O)C(F)(F)F` (centres undefined): -7.067%; for `Cc1ncncc1C(=O)N1CCCC(n2ccnc2C)C1` (centres undefined): 90.56%; for `Cc1nn(C)cc1-c1ccnc(N(C)Cc2cnn(C)c2)n1`: -26.11%. As to `CC(C)c1noc(CCC(=O)NCC2CCS(=O)(=O)C2)n1` (centres undefined), the “Percent Effect” value is recorded as 6.847%.

In the case of `CCNC(=O)[C@@H]1C[C@@H](n2cc(CC3CCCCC3)nn2)CN1`, the “Percent Effect” value is reported as 1.299%.

Regarding `CN(C)S(=O)(=O)c1ccc(CN2CCC(C(N)=O)CC2)o1`, the “Percent Effect” value is reported as -3.214%. Under `Cc1cnn(CC2CCCN2C(=O)c2nccc3ccccc23)c1` (centres undefined) stands -8.549%; under `CNC(=O)c1ccc(C2CN(C(=O)c3coc(C)n3)CCO2)nc1` (centres undefined), 128.9%. Under `CC1COCCN1Cc1noc(C(C)(C)C)n1` (centres undefined) stands 91.93%; under `CSCCC(Nc1nc(C)cc(C)n1)C(=O)NC(C)(C)CO` (centres undefined), 99.02%; under `O=C(c1ccc(-n2cccn2)nc1)N1CCCC(c2cnccn2)C1` (centres undefined), 143.5%. The same measure for `COc1ccc(CN2CCCC2)cc1Oc1cccc(C#N)n1`: 4.454%; for `CCCN(CCO)C(=O)C1CCC(=O)N(CCc2ccc(Cl)cc2)C1` (centres undefined): -1.106%.

`O=C(NC[C@H]1OC[C@@H](NC2CCOCC2)[C@@H]1O)C1CCCC1`: the “Percent Effect” value was -16.92%. As for `Cc1cccc(N(CCC(N)=O)CC(=O)Nc2ccccc2)c1`, the “Percent Effect” value is given as 2.508%.

In the case of `CN1CC2(CCN(Cc3ccoc3)CC2)COc2ccccc2S1(=O)=O.O=C(O)C(F)(F)F`, the “Percent Effect” value is 1.89%. The same measure for `FC(F)(F)Oc1cccc(CNC[C@H]2Cn3ccnc3CO2)c1`: -15.74%. Regarding `CCC(O)CN1CCN(C(=O)c2cccc3[nH]ncc23)CC1` (centres undefined), the “Percent Effect” value is given as 10.02%. Under `CN(C)CCN(C)C1CCN(C(C(=O)O)c2ccc(F)c(Cl)c2)CC1` (centres undefined) stands 97.08%.
